Data reported in PubChem BioAssay AID720706 (Broad Institute, 2013).
About 5,500 (1.6%) of roughly 350,000 compounds were called active.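 Rule for the calls: active = significant combined selectivity score with lowered wild-type GFP, culture density cut under 30%, mutant RFP and density less affected; inactive = any of these conditions unmet.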 Only a selection was taken, and actives are over-represented in it overall.

Assay: reduced GFP signal of wild-type E. coli, primary screen, bacterial rRNA inhibitor project, GFP/RFP fluorescence, OD600, single point (AID 720706)
Conditions: E. coli WT GFP vs humanized-ribosome RFP mutants, 24 h; GFP signal change (wild-type ribosome): stronger effect = lower value, DMSO median 0, no signal -100; OD600 change: measured here: OD600 growth, DMSO median 0, no signal -100; RFP signal change: measured here: RFP humanized mutant strains, DMSO median 0, no signal -100, concentration not given here

Compound	GFP signal change (wild-type ribosome)	OD600 change [%]	RFP signal change [%]
CCN(c1cccc(C)c1)S(=O)(=O)c1ccc(-c2coc(C)n2)cc1	-9.48% (inactive)	-35	-6.13
CC(CC(=O)O)C(=O)c1ccc(Cl)c([N+](=O)[O-])c1 (configuration not stated)	10.7% (inactive)	9.82	-3.76
CC(C)NC(=O)NCC[C@H]1CC[C@@H](NS(=O)(=O)c2ccc(Oc3ccccc3)cc2)[C@@H](CO)O1	-0.321% (inactive)	-25.1	-2
C[C@@H]1CN([C@@H](C)CO)C(=O)Cc2cc(NS(=O)(=O)c3ccc(Cl)cc3)ccc2O[C@H]1CN(C)C(=O)Nc1cccc2ccccc12	-0.7% (inactive)	-5.33	1.87
Cc1ccccc1NC(=O)CCOc1ccccc1	6.54% (inactive)	-4.25	2.04
COc1ccccc1C(=O)NCCC(=O)NCC(c1ccco1)N1CCCCC1 (configuration not stated)	3.93% (inactive)	11.1	2.81
OC[C@@H]1CN(Cc2ccc(F)cc2)C[C@H](n2cnc3c(NC4CCCC4)ncnc32)O1	-15.1% (inactive)	-8.49	0.518
O=[N+]([O-])c1cc(Br)c(O)c(/C=N/Nc2nc3ccccc3s2)c1	-26.6% (active)	-18.1	3.75
Cc1[nH]c2ccccc2c1SCC(=O)Nc1nccs1	-21.9% (active)	-16.9	-2.17
CC1(C)CC(=O)C=C(c2ccc(Cl)c(C(F)(F)F)c2)C1	2% (inactive)	-0.255	-10.1
O=C(CSc1nnc(-c2ccco2)n1Cc1ccccc1)NC(=O)NCc1ccco1	-20.4% (active)	-7.72	1.04
COc1cccc(OC)c1C(=O)N1CCN(Cc2ccccc2F)CC1	11.6% (inactive)	16.8	0.962
O=C(COC(=O)Cc1ccc(Br)cc1)Nc1c(F)c(F)c(F)c(F)c1F	-24.2% (active)	-11.5	3.44
COC(=O)[C@@]1(C)[C@H]2C(=O)N(Cc3ccccc3)C(=O)[C@H]2[C@H]2CN=C(SCC3CC3)N21	-47.6% (inactive)	-80	-15.4
COCCCNc1ccn2nc(-c3ccc(CC(C)C)cc3)cc2n1	-26.9% (inactive)	-34.5	0.31
COc1cccc(NC(=O)N[C@H]2C=C[C@@H](CC(=O)Nc3ccc(-c4ccccc4)cc3)O[C@@H]2CO)c1	-12.2% (inactive)	-10.6	2.22
C[C@H](CO)N1C[C@H](C)[C@H](CN(C)C)Oc2ccc(NC(=O)c3ccncc3)cc2CC1=O	2.76% (inactive)	14.2	0.42
COc1ccccc1Oc1nc(-c2cccnc2)nc2ccccc12	-34.3% (active)	-23.4	-3.61
CCn1c(SCC(=O)Nc2nccs2)nnc1-c1ccco1	10.8% (inactive)	0.14	0.233
CN(C)C(=O)c1cccc(-c2ccc([C@H]3[C@H](CO)N4C(=O)CN(C(=O)Cc5ccccc5)C[C@@H]34)cc2)c1	6.84% (inactive)	11.5	5.77
Cc1ccc(CC2S/C(=C(/C#N)C(=O)N3CCOCC3)N(c3ccccc3)C2=O)cc1 (configuration not stated)	7.88% (inactive)	10.1	-0.528
CC(=O)/C(=N\Nc1ccc(Cl)cc1Cl)Sc1cccc2cccnc12	-8.55% (inactive)	-0.275	-1.79

Compound	GFP signal change (wild-type ribosome)	OD600 change [%]	RFP signal change [%]
Cc1cccc(OCC(=O)NC(=S)Nc2ccccc2N2CCOCC2)c1	-22.8% (active)	-9.72	1.75
Cc1cc(C)cc(OCC(=O)Nc2ccc(N3CCOCC3)cc2N2CCOCC2)c1	-2.33% (inactive)	6.13	0.039
COc1ccc2nc(NC(=O)NC3CCCCC3)sc2c1	-22.5% (active)	-17.5	7.27
CC=Cc1ccc2n(c1=O)C[C@@H]1[C@@H](CO)[C@H](C(=O)N(C)C)N(CC3CCOCC3)[C@H]21 (mixture of isomers)	2.33% (inactive)	-5.67	0.865
O=[N+]([O-])c1cc2ccccc2nc1-c1ccccc1	11.2% (inactive)	-0.7	-0.455
CCC(=O)N1CC2(CN(C(=O)Nc3ccccc3F)C2)c2c([nH]c3cc(OC)ccc23)[C@H]1CO	-3.51% (inactive)	-1.81	1.22
O=C(c1ccccc1)N1CC(=O)N2[C@@H](CO)[C@H](c3ccc(C#CCC4CCCC4)cc3)[C@@H]2C1	-0.385% (inactive)	4.12	15.8
CC1(C(=O)Nc2ccc3c(c2)OCCO3)CSCC(=O)N1CCOc1ccccc1 (configuration not stated)	-19.5% (active)	-13.7	6.62
COc1ccccc1CNC(=O)C[C@@H]1CC[C@@H]2[C@@H](COc3ccc(NC(=O)Nc4ccc(F)c(F)c4)cc3C(=O)N2C)O1	-9.44% (inactive)	-10.3	-1.71
CC(NC(=O)c1ccccc1)C(=O)OCC(=O)Nc1cccc(S(=O)(=O)N2CCCC2)c1 (configuration not stated)	-2.56% (inactive)	4.84	-0.0785
CCCC#Cc1cnc2c(c1)C(=O)N([C@H](C)CO)C[C@H](C)[C@H](CN(C)S(=O)(=O)c1cn(C)cn1)O2	7.7% (inactive)	7.52	-1.55
O=C(Nc1nnc(Cc2ccc(Cl)cc2)s1)c1cccnc1	-2.18% (inactive)	2.81	-2.51
O=C(NC1CCC1)[C@@H]1[C@@H](CO)[C@@H]2Cn3c(ccc(/C=C/c4ccccc4)c3=O)[C@@H]2N1Cc1ccncc1	-9.73% (inactive)	-7.87	7.36
O=C(NC(=S)NC1CCS(=O)(=O)C1)c1cccc([N+](=O)[O-])c1 (configuration not stated)	3.91% (inactive)	8.03	-1.87
O=C(Nc1ccccc1)N1CCCCN2[C@H](CO)[C@@H](c3ccc(-c4ccccc4F)cc3)[C@H]2C1	-59.5% (inactive)	-71.8	-17.2
O=C(C[C@H]1C[C@H]2c3cc(NC(=O)NC4CCCC4)ccc3O[C@H]2[C@@H](CO)O1)NCc1ccc(-c2ccccc2)cc1	-1.74% (inactive)	-6.28	2.06
Cc1ccc(C(=O)N2CCCc3ccccc32)c(Cl)c1	-20.5% (inactive)	-35.7	-12.1
COc1cccc(C(NC(C)=O)c2nc(-c3ccccc3OC)cs2)c1 (configuration not stated)	-17.2% (active)	-5.72	3.69
O=C(NCc1nnc(SCC(=O)N2CCCCCC2)o1)c1ccc(F)cc1	3.73% (inactive)	9.68	2.77
COC(=O)c1ccc(COC(=O)CNC(=O)c2cccc(OC)c2)o1	3.46% (inactive)	11.4	-1.13
CNC[C@@H]1Oc2c(NC(=O)Nc3ccc(F)cc3)cccc2C(=O)N([C@@H](C)CO)C[C@@H]1C	0.51% (inactive)	5.77	-0.32
Cc1ccccc1S(=O)(=O)NC(=O)C1(C)CCN1C(=O)C1(c2ccccc2)CCCC1 (configuration not stated)	-6.4% (inactive)	0.03	-0.676

Compound	GFP signal change (wild-type ribosome)	OD600 change [%]	RFP signal change [%]
CCc1cccc(C)c1N1C(=O)CN(Cc2ccccc2)C1=S	1.91% (inactive)	-44.9	-8.39
CCC(=O)N[C@H]1CC[C@@H](CC(=O)NCC2CC2)O[C@@H]1CO	3.28% (inactive)	7.08	3.11
CCC(=O)N(C)C[C@@H]1Oc2cc(C#CCOC)ccc2S(=O)(=O)N([C@@H](C)CO)C[C@@H]1C	2.66% (inactive)	5.66	-0.769
O=S1(=O)CC(N2CCN(Cc3ccccc3F)CC2)CN1Cc1cn(Cc2cccc(C(F)(F)F)c2)nn1 (configuration not stated)	-29.5% (active)	-22.9	-2.53
CS(=O)(=O)N1CCc2cc(C(=O)Nc3ccccc3)ccc21	5.39% (inactive)	2.75	3.33
Cc1cccc(CS(=O)(=O)c2ncc(Cl)c(C(=O)Nc3ccc(F)cc3)n2)c1	6.16% (inactive)	2.7	-4.49
Cc1noc(C)c1NC(=O)N(C)C[C@@H]1Oc2ccc(NC(=O)CCN3CCOCC3)cc2CC(=O)N([C@H](C)CO)C[C@@H]1C	-0.675% (inactive)	4.65	-1.87
N#Cc1ccc(-c2ccc(C3[C@@H]4CN(S(=O)(=O)c5cccc(Cl)c5)C[C@H]3N4)cc2)cc1 (some centres not stated)	-35.6% (inactive)	-51	-3.29
CCC(=O)N1CC(=O)N2[C@H](CO)[C@@H](c3ccc(-c4ccc(C(=O)N(C)C)cc4)cc3)[C@H]2C1	4.58% (inactive)	2.18	-2.34
COc1ccc(Br)cc1/C=N/Nc1ccc(S(=O)(=O)Nc2ccccc2C(=O)O)cc1[N+](=O)[O-]	-24.6% (active)	15.1	-1.87
COc1ccc(C#Cc2cnc3c(c2)C(=O)N([C@H](C)CO)C[C@H](C)[C@H](CN(C)S(=O)(=O)c2ccc(F)cc2)O3)cc1OC	-1.5% (inactive)	6.11	0.148
COc1ccccc1C#Cc1ccc2c(c1)O[C@H](CN(C)Cc1cccnc1)[C@@H](C)CN([C@H](C)CO)S2(=O)=O	-5.86% (inactive)	-7.99	4.04
COc1ccc(NC(=O)Nc2ccc3c(c2)C(=O)N([C@@H](C)CO)C[C@@H](C)[C@@H](CN(C)Cc2ccncc2)OCCCC[C@@H](C)O3)cc1	-3.01% (inactive)	-5.38	9.15
COc1ccc(O)c(C(=O)c2cnc3c(c2)c(-c2ccc(F)cc2)c(C#N)c(=O)n3C)c1	-17% (active)	6.31	1.18
COc1ccc(C(C)(O)c2nc(-c3ccc(C)c(C)c3)cs2)cc1 (configuration not stated)	-26.3% (inactive)	-43.5	0.438
CNC(=O)c1ccsc1NC(=O)c1ccc(S(=O)(=O)N2CCc3ccccc32)cc1	-14% (active)	-3.21	-0.575
CS(=O)(=O)N1CC2(C1)[C@H](c1ccccc1)[C@@H](CO)N2C(=O)c1ccccc1	-2.24% (inactive)	8.82	-1.96
COCCNC(=O)C[C@@H]1C[C@@H]2c3cc(NS(=O)(=O)c4ccccc4)ccc3O[C@@H]2[C@H](CO)O1	1.27% (inactive)	4	-0.545
C[C@@H]1CCCCO[C@@H](CN(C)Cc2ccc(C(=O)Nc3ccccc3N)cc2)[C@H](C)CN([C@H](C)CO)C(=O)c2cc(N(C)C)ccc2O1	0.759% (inactive)	1.41	-1.39
CCOc1ccc(/C(O)=C2\C(=O)C(=O)N(c3ccc(OC)cc3)C2c2ccccc2[N+](=O)[O-])cc1 (configuration not stated)	-20.6% (active)	6.17	5.06
